HT1080NT lethal: kills 2HG-producing HT-1080-NT fibrosarcoma cells | Potency, µM (titrated, usually from 46.1 µM), inactives show at the highest dose activity, negative = less viability, most hits filed as cytotoxic | hit rate 1.6% among 360,000 | HT-1080-NT fibrosarcoma viability, CellTiter-Glo ATP luminescence, 48 h | AID 686970;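 note: NT is the 2HG producing partner of a matched IDH1 knockdown line; potency is the fitted concentration of half-maximal effect; 0% = DMSO-treated cells and -100% = media-only wells without cells; nearly all actives have a fitted effect of over 55% in size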
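HT-1080-NT; 750 cells/well; 5% FBS RPMI; 48 h compound, 37 degrees C; CellTiter-Glo luminescence; curve fitting and curve-class assignment.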
IL-1B inflam inh: inhibitors of inflammasome signaling (IL-1 beta secretion). hit rate 4.7% among 360,000. THP-1 LPS/ATP IL-1B secretion, AlphaLISA, 16 h; hits give low values. activity change, % at 57.5 µM; in the data active = activity change below about -50%; inconclusive = mostly about -30% to -49%; note: % is set by controls: 0 for no effect and ±100 for the full control effect
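THP-1 cells pretreated 1 hr with compounds (up to 57.5 uM final), then stimulated with LPS (250 ng/mL final) plus ATP (1.25 mM final); secreted IL-1B measured by AlphaLISA after 16 hr, decreased signal indicating inhibition.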
TGFb inhibitor: inhibitors of TGF-b signaling; HepG2 CAGA-GFP TGF-b/SMAD3 reporter, GFP fluorescence, 18 h; TGF-beta stimulated, 500 pg/mL final; Potency, µM (doses to about 46.1 µM), for inactives: at the highest dose activity, negative = inhibition, usual class: inhibitors; hit rate 1.2% among 410,000; AID 588855; note: potency is the fitted concentration of half-maximal effect; % is set by controls: 0 for no effect and ±100 for the full control effect; nearly all actives have a fitted effect of over 65% in size
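Using HEPG2 CAGA-GFP reporter cells at 1000 cells/well, we pinned test compounds, stimulated with recombinant TGF-beta (500 pg/mL final) and measured total well GFP after 18 h.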
HepG2 viability: HepG2 cytotoxicity, counter-screen for TGF-b inhibitors. HepG2 CAGA-GFP viability, ATP luminescence, 18 h. Potency, µM (top dose mostly 46.1 µM), for inactives: at the highest dose activity change, negative = cytotoxicity, hits mostly cytotoxic. hit rate 0.76% among 410,000; note: potency is the fitted concentration of half-maximal effect
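CellTiter-Glo luminescence gave cytotoxicity after 18 hours at 37 degrees C. The cells were HepG2 CAGA-GFP in 1% FBS DMEM, stimulated with 500 pg/mL TGF-beta after compound addition. %Activity was normalised to no-cell wells (complete cell-killing) and DMSO (no toxicity), and curves were fitted and classified.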
Giardia kill: kills Giardia lamblia | hit rate 0.15% among 340,000 | activity change, % at 7.66 µM, hits read low | AID 540267 | Giardia lamblia trophozoite viability; in the data active = activity change below about -80%; inconclusive = between about -30% and that limit;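 note: parasites exposed to compound for two days anaerobically before the ATP read; % is set by controls: 0 for no effect and ±100 for the full control effect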
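Killing of trophozoites was scored by loss of ATP luminescence after a 48 hrs anaerobic exposure to compounds at 37 deg C, using 100 cells per well.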
HT1080 IDH1KD tx: HT-1080 IDH1 knockdown cell toxicity (counter line); HT-1080 IDH1 knockdown viability, ATP luminescence, 48 h; Potency, µM (highest dose often 46.1 µM), for inactives: top-dose activity, negative = toxicity, usual class: cytotoxic; hit rate 2% among 360,000;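 note: potency is the fitted concentration of half-maximal effect; 0% = DMSO wells and -100% = cell-free medium wells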
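CellTiter-Glo luminescence after 48 h compound exposure at 37 degrees C of IDH1-knockdown HT-1080 cells in 5% FBS RPMI. %Activity scaled between DMSO wells and cell-free media wells, with curves fitted and assigned curve classes.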
An asterisk follows results filed as active; ? = inconclusive; . = no result given; [ ] = dose if it differs, or a comment. Shown are actives, neighbours in structure and some others; about 6.5% of the full set was active somewhere. Unless noted, calls come from the whole dose curve; as a rule, active = well fitted curve in the direction sought with a large enough effect; inconclusive = small, poorly fitted or top-dose-only effect, or another doubt; inactive = no such curve, though single readings can be large; an effect the other way counts as inactive or inconclusive.

SMILES	HT1080NT lethal	IL-1B inflam inh	TGFb inhibitor	HepG2 viability	Giardia kill	HT1080 IDH1KD tx
Cc1cc2cc(C(c3nnnn3Cc3ccco3)N3CCc4ccccc4C3)c(=O)[nH]c2cc1C (stereo unspecified)	?	-58*	?	-13%	-1	?
Cc1ccc(-n2c(Cl)c(Cl)[nH]c(=O)c2=O)cc1	-3%	6	-21%	16%	8	-1%
O=C(NCc1ccco1)C1CCN(S(=O)(=O)N2CCOCC2)CC1	14%[9.24 µM]	-2	3%	13%	-2	-1%
N#Cc1ccccc1NC(=O)COC(=O)C1CCN(C(=O)c2ccc(Cl)cc2)CC1	3%	16	13%	1%	-1	4%
Nc1ccc(Nc2nc(-c3cc4ccccc4oc3=O)cs2)cc1	-8%	-90*	?	-11%	-21	-1%
CCCc1nc2ccccc2n1C(=S)SC	-6%	-13	-11%	-10%	0	2%
COc1ccc2cc(C(=O)C3CCCN(Cc4cccc(C)n4)C3)ccc2c1 (stereo unspecified)	?	-109*	?	-30%	8	23µM*
CCOc1ccccc1C(=O)Nc1c[nH]c(=O)[nH]c1=O	18%	-10	15%	0%	5	5%
COc1ccccc1CN1CCNC(=O)C1CC(=O)NCc1cn(C)nc1C (stereo unspecified)	13%	29	0%	-5%	-12	6%
CN(C)CCn1c(SCc2ccccc2C#N)nc2c(sc3ccccc32)c1=O	-3%	-6	18%	-33%	10	1%
CN1CCc2nc3ccc(Cl)cc3c(-c3ccccc3Cl)c2C1	-23%	-56*	-2%	-26%	0	-20%
COc1ccc(CNC(=O)c2csc(Cc3ccc(OC)cc3)n2)cc1	0%	-20	13%	-9%	24	-8%
COc1ccc(CCC(C)NCc2ccccc2OC)cc1 (stereo unspecified)	0%	-82*	-13%	-30%	-4	-5%
COc1cc(CN(C(C)=O)c2ccccc2C(=O)O)ccc1[N+](=O)[O-]	16%	4	-2%	-7%	12	7%
CCN(CC)CCNCc1ccc(-c2ccc(Cl)cc2)o1	16µM*	-4	-1%	-32%	9	?
Cc1cccc(NC(=O)CNC(=O)C(NC(=O)Cc2ccccc2)C(C)C)c1C (stereo unspecified)	1%	11	-14%	-9%	-1	0%
O=S(=O)(Nc1ccc(-c2ccc(N3CCCC3)nn2)cc1)c1ccccc1Cl	.	.	?	-26%	.	.
CCn1cc(CN2CCCC(C(=O)Nc3cccc(-c4cc5ccccc5[nH]4)c3)C2)c(C)n1 (stereo unspecified)	21µM*	-53*	?	-28%	42	?
COc1cccc(-c2cnc3c(NC=O)cc(-c4ccc(N(C)C)cc4)cn23)c1	?	19	?	-2%	.	18µM*
O=C(CCc1ccccc1)N/N=C\c1cc2c(cc1Br)OCO2	3%	3	-10%	-24%	-10	4%
CC(=O)Nc1cccc(-c2cc(NC=O)c3ncc(-c4ccc(C(C)=O)cc4)n3c2)c1	23µM*	-19	?	-2%	.	-6%
COc1ccc(NC(=O)C2(C)Cc3c(-c4cccc(C(N)=O)c4)ccnc3O2)cn1 (stereo unspecified)	?	29	4%	-4%	.	4.6µM*
COCc1cc(C)n(CC(=O)NCc2ccccc2)c(=O)c1C#N	3%	26	4%	8%	-21	0%
COc1ccc(-n2ncc3c(=O)n(CC(=O)N4c5ccccc5CC4C)cnc32)cc1 (stereo unspecified)	-2%	0	4%	1%	20	1%
O=C(Nc1cccc(Cl)c1)c1ccc(NCCCN2CCOCC2)c([N+](=O)[O-])c1	?	-51*	?	-40%	9	?
SMILES	HT1080NT lethal	IL-1B inflam inh	TGFb inhibitor	HepG2 viability	Giardia kill	HT1080 IDH1KD tx
COc1cc(OC)nc(Nc2nc(C(N)COCc3ccccc3)cs2)n1 (stereo unspecified)	?	?	?	-70%	.	?
CC(C)Cc1nc2oc3c(NCCCN4CCOCC4)ncnc3c2c2c1CCC2	8%	-59*	-29%	-15%	4	-4%
Cc1ccc(-c2nn(-c3cccc(F)c3)cc2CN(Cc2nccn2C)C(C)C)o1	-20%	-96*	?	-27%	7	?
COC(=O)c1cccc(-n2sc3ccccc3c2=O)c1	-21%	-101*	?	-34%	5	-18%
CCc1c(-c2ccccc2F)ncn1Cc1cccc(-c2ccccc2)c1	16µM*	3	.	.	.	8.2µM*
O=C(Nc1ccccc1N1CCOCC1)c1ccc(Br)o1	-8%	-10	1%	-24%	-10	11%
CCOC(=O)c1c(CSC(=N)N)n(C)c2cc(Br)c(OC(C)=O)cc12	?	-102*	-25%	35%	21	?
CC1CCN(S(=O)(=O)c2ccc(NC(=O)Cn3nnc(-c4ccccc4F)n3)cc2)CC1	20µM*	-27	?	-44%	21	?
CC(C)C(NC(=O)c1ccccc1)C(=O)NC1=NCCS1 (stereo unspecified)	-4%	11	-19%	-23%	7	2%
COc1ccc(-c2cc(NC=O)c3ncc(-c4ccc(OC)c(OC)c4)n3c2)c(OC)c1	0.0073µM*	15	?	-19%	.	0.082µM*
CC(NC(=O)c1ccc(F)cc1)c1ccc2c(c1)CCCC2 (stereo unspecified)	-9%	-4	?	-9%	17	-5%
Cc1ccc2nc(-c3ccco3)c(Cc3ccccc3)n2c1	?	1	?	-15%	.	23µM*
COc1cc2nn(-c3ccccc3N)nc2cc1OC	0%	-12	-1%	-6%	.	-7%
CCc1nnc(NC(=O)CSc2nccn2-c2ccc(OC)cc2)s1	.	.	-24%	-20%	.	.
CCCS(=O)(=O)c1c(S(=O)(=O)CCC)c2cc(-c3ccncc3)ccn2c1C(=O)OC	-19%	-69*	49%	0%	35	-13%
CC1(C)CC2CC(C)(CN2C(=O)c2cc(-c3ccc(O)cc3)on2)C1 (stereo unspecified)	?	-62*	?	-127%	19	?
COc1ccc(/C=N/NC(=O)c2nc(-c3ccccc3)cc(-c3ccccc3)n2)cc1OC	-10%	-50*	-17%	-4%	-1	-7%
Cc1[nH]nc(-c2ccc(O)c(C)c2O)c1-c1cnn(-c2ccccc2)c1	3%	?	7.1µM*	-10%	2	4%
CC(C)(O)P(C)(=O)c1ccccc1 (stereo unspecified)	0%	1	?	-7%	-5	-1%
CC(C)OC(=O)/C(C#N)=C/c1cn(Cc2ccccc2)c2ccccc12	1%	-13	?	-7%	-14	-2%

High-throughput results as filed in PubChem BioAssay.
